# Data published in PubChem BioAssay (NCI).
# Where “and” joins values, the source holds several entries; their conditions need not be identical. Equal values may be shown once. Compounds without any hit were thinned out: in the full panel of roughly 83,000, 20% have a hit.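 The endpoint reported here, percent growth, reads 100 for growth as untreated, 0 for no net growth and -100 for all cells dead.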 Calls of active or inactive are those of the source. How the source made its calls: active means growth percent below 10; inactive means the rest.
# How the values were obtained:
# Experiment in all cases: NCI-60 one-dose screen, 48 h (100 = growth as untreated, 0 = no growth, -100 = all killed)
# Details in all cases: 10 µM unless noted
# T-47D breast = tested on: T-47D breast
# BT-549 breast = tested on: BT-549 breast
# MDA-MB-435 melanoma = tested on: MDA-MB-435 melanoma
# SW-620 colon = tested on: SW-620 colon
# MCF7 breast = tested on: MCF7 breast
# HCT-116 colon = tested on: HCT-116 colon
# HCC-2998 colon = tested on: HCC-2998 colon
# KM12 colon = tested on: KM12 colon
Structure (SMILES),growth (T-47D breast),growth (BT-549 breast),growth (MDA-MB-435 melanoma),growth (SW-620 colon),growth (MCF7 breast),growth (HCT-116 colon),growth (HCC-2998 colon),growth (KM12 colon)
S=C(S)N1CCCC1,98.4% (inactive) and 89% (inactive),91% (inactive) and 114% (inactive),109% (inactive) and 90.9% (inactive),96.2% (inactive) and 84.8% (inactive),72.9% (inactive) and 61.8% (inactive),89.7% (inactive) and 86.2% (inactive),113% (inactive) and 94.9% (inactive),90.4% (inactive) and 93.9% (inactive)
Cc1cccc(/C=C\C(=O)c2ccc(Cl)cc2)c1,93.8% (inactive) and 91.9% (inactive),82.9% (inactive),95.6% (inactive) and 84.4% (inactive),89.3% (inactive) and 69% (inactive),51.5% (inactive) and 73.7% (inactive),52.5% (inactive) and 62.3% (inactive),95% (inactive) and 98.2% (inactive),96.3% (inactive) and 95.1% (inactive)
O=S1(=O)CC(Br)C(Br)C1 (stereo unspecified),34.5% (inactive) and 63% (inactive),77.7% (inactive) and 82.9% (inactive),80.5% (inactive) and 95.1% (inactive),32.1% (inactive) and 29.8% (inactive),56.9% (inactive) and 63.7% (inactive),18.2% (inactive) and 66.8% (inactive),102% (inactive) and 117% (inactive),105% (inactive) and 116% (inactive)
NC(=O)NO,107% (inactive) and 46.6% (inactive),110% (inactive) and 41.5% (inactive),98.5% (inactive) and 74.4% (inactive),105% (inactive) and 78.4% (inactive),96.9% (inactive) and 65.2% (inactive),109% (inactive) and 67.6% (inactive),111% (inactive) and 73.1% (inactive),100% (inactive) and 67.8% (inactive)
COc1cc(C(=O)c2ccc3c(c2)OCO3)cc(OC)c1OC,34.4% (inactive) and 32.8% (inactive),45.5% (inactive) and 30.3% (inactive),-19.5% (active) and -21.3% (active),16.1% (inactive) and 9.92% (active),23.2% (inactive) and 14.8% (inactive),27.2% (inactive) and 24.5% (inactive),60.1% (inactive) and 54.8% (inactive),24.7% (inactive) and 27.3% (inactive)
O=C(Nc1ccc([N+](=O)[O-])cc1Cl)c1cc(Cl)ccc1O,-7.5% (active) and 3.54% (active),-35.7% (active) and -74.7% (active),-20% (active) and -17.3% (active),0.797% (active) and 1.64% (active),3.12% (active),-45.4% (active) and -78.2% (active),-23.1% (active) and -28.9% (active),-58.1% (active) and -25.8% (active)
CC1=CCC2CC1C2(C)C (stereo unspecified),105% (inactive) and 102% (inactive),71.6% (inactive) and 68.8% (inactive),98.3% (inactive) and 94.2% (inactive),101% (inactive) and 103% (inactive),98.1% (inactive) and 91.6% (inactive),92.2% (inactive),42.3% (inactive),100% (inactive) and 110% (inactive)
CCN(CC)CCCC(C)Nc1ccnc2cc(Oc3ccccc3)ccc12 (stereo unspecified),28.8% (inactive) and 83.9% (inactive),62.9% (inactive) and 86% (inactive),2.5% (active) and 24.4% (inactive),55.8% (inactive) and 79.4% (inactive),55.3% (inactive) and 82.7% (inactive),32% (inactive) and 54.9% (inactive),90.9% (inactive) and 77.7% (inactive),78.5% (inactive) and 87.2% (inactive)
Oc1ccccc1/C=N\NC(=S)N/N=C/c1ccccc1O,48.4% (inactive) and 51.6% (inactive),47.3% (inactive) and 49.8% (inactive),56.3% (inactive) and 44.2% (inactive),47.5% (inactive) and 50.7% (inactive),25.6% (inactive) and 26.8% (inactive),28% (inactive) and 22.9% (inactive),33.8% (inactive) and 49.7% (inactive),39% (inactive) and 28.2% (inactive)
CC(=O)Nc1cccc2c1CCCC2,92.7% (inactive),97% (inactive),103% (inactive) and 110% (inactive),108% (inactive) and 107% (inactive),92.1% (inactive) and 91.2% (inactive),97.5% (inactive) and 102% (inactive),99.8% (inactive) and 95.3% (inactive),102% (inactive) and 103% (inactive)
Clc1ccc(SSc2ccc(Cl)cc2)cc1,96.2% (inactive) and 103% (inactive),89% (inactive) and 9.06% (active),94% (inactive) and 100% (inactive),97.3% (inactive) and 88.8% (inactive),102% (inactive) and 75.1% (inactive),95.9% (inactive) and 71% (inactive),96.8% (inactive) and 98% (inactive),107% (inactive)
CN(C)c1ccc(C(Cc2ccc3ccccc3n2)Cc2ccc3ccccc3n2)cc1,34.7% (inactive) and 74.4% (inactive),-3.35% (active) and 93.1% (inactive),32.7% (inactive) and 87.1% (inactive),48.1% (inactive) and 79.3% (inactive),40.8% (inactive) and 68% (inactive),15.4% (inactive) and 51.6% (inactive),35% (inactive) and 91.1% (inactive),42.1% (inactive) and 81% (inactive)
ClC/C=C/CSc1ncnc2nc[nH]c12,98% (inactive) and 99.5% (inactive),102% (inactive) and 158% (inactive),108% (inactive) and 103% (inactive),98.8% (inactive) and 110% (inactive),99.8% (inactive) and 93.7% (inactive),105% (inactive),106% (inactive) and 108% (inactive),113% (inactive) and 105% (inactive)
COc1ccc(NC(=S)Nc2ccccn2)cc1,101% (inactive),105% (inactive),98.7% (inactive),102% (inactive),95.1% (inactive),95.4% (inactive),101% (inactive),91% (inactive)
CC(O)Cn1cnc2c1c(=O)n(C)c(=O)n2C (stereo unspecified),85.8% (inactive),83.5% (inactive),109% (inactive),113% (inactive),92.8% (inactive),102% (inactive),106% (inactive),104% (inactive)
N#CCCOc1ccccc1,96.5% (inactive),88.2% (inactive),96.4% (inactive),106% (inactive),94.1% (inactive),106% (inactive),110% (inactive),106% (inactive)

Structure (SMILES),growth (T-47D breast),growth (BT-549 breast),growth (MDA-MB-435 melanoma),growth (SW-620 colon),growth (MCF7 breast),growth (HCT-116 colon),growth (HCC-2998 colon),growth (KM12 colon)
CN(C)CCCN1c2ccccc2Sc2ccc(Cl)cc21,77% (inactive) and 105% (inactive) and 87.2% (inactive),84.6% (inactive) and 114% (inactive) and 96.2% (inactive),21.3% (inactive) and 129% (inactive) and 55.5% (inactive),86.3% (inactive) and 102% (inactive) and 83.8% (inactive),37.8% (inactive) and 101% (inactive) and 66.6% (inactive),28.1% (inactive) and 110% (inactive) and 59.2% (inactive),58.9% (inactive) and 107% (inactive) and 91.1% (inactive),87.7% (inactive) and 114% (inactive) and 100% (inactive)
COc1ccccc1NC(=O)OCC#CCOC(=O)Nc1ccccc1OC,96.7% (inactive) and 89.2% (inactive),91% (inactive),95.2% (inactive) and 75.5% (inactive),102% (inactive) and 90.2% (inactive),107% (inactive) and 91.8% (inactive),99.9% (inactive) and 87.4% (inactive),103% (inactive) and 104% (inactive),108% (inactive) and 91.2% (inactive)
CN(C)c1ccc2nc3ccc(=[N+](C)C)cc-3sc2c1,11.8% (inactive) and 4.2% (active) and 27.3% (inactive),60.2% (inactive) and 69.8% (inactive) and 71.9% (inactive),-43.7% (active) and -14% (active) and 52.5% (inactive),15.2% (inactive) and 15.3% (inactive) and 14.7% (inactive),12.7% (inactive) and -5.86% (active) and 7.47% (active),4.82% (active) and 4.09% (active) and 11.1% (inactive),49% (inactive) and 36.7% (inactive) and 53.9% (inactive),36.6% (inactive) and 33% (inactive) and 48.2% (inactive)
O=C(c1ccc(Cl)cc1)C(NCCO)c1ccc(Cl)cc1 (stereo unspecified),85.4% (inactive),104% (inactive) and 94.6% (inactive),97.9% (inactive) and 108% (inactive),101% (inactive) and 102% (inactive),103% (inactive) and 97.3% (inactive),102% (inactive) and 99.4% (inactive),101% (inactive),105% (inactive) and 101% (inactive)
COc1cc2nc(N3CCC[C@@H](NC(=O)C4COc5ccccc5O4)C3)nc(N)c2cc1OC (stereo partly specified),92.2% (inactive) and 90.3% (inactive),107% (inactive) and 113% (inactive),96.9% (inactive) and 99.5% (inactive),100% (inactive) and 107% (inactive),100% (inactive) and 98.9% (inactive),95.9% (inactive) and 95.2% (inactive),104% (inactive) and 98.3% (inactive),104% (inactive) and 103% (inactive)
CN(C)c1ccc(C(=C2C=CC(=[N+](C)C)C=C2)c2ccccc2Cl)cc1,-33.3% (active) and -72.6% (active),-35.9% (active) and 1.51% (active),-40.9% (active) and -29% (active),-75.8% (active) and -78.1% (active),-9.73% (active) and -58.7% (active),-66.7% (active) and -99.5% (active),-92.3% (active) and -98.8% (active),-94.6% (active) and -87.2% (active)
CC(C)(C)c1ccc(O)c(CNC2CCCCC2)c1,112% (inactive) and 75.9% (inactive),85.1% (inactive),97.9% (inactive) and 96.6% (inactive),101% (inactive) and 98.5% (inactive),93% (inactive) and 93.8% (inactive),86.7% (inactive) and 88.3% (inactive),52.7% (inactive) and 104% (inactive),105% (inactive) and 92.2% (inactive)
CCN(CC)CCc1nc(-c2ccccc2)no1,55.8% (inactive) and 81.1% (inactive),55.2% (inactive) and 103% (inactive),90.1% (inactive) and 99.3% (inactive),73.3% (inactive) and 114% (inactive),58.5% (inactive) and 96% (inactive),85.5% (inactive) and 103% (inactive),113% (inactive) and 111% (inactive),85% (inactive) and 111% (inactive)
Nc1ccccc1Nc1ccccc1,88.1% (inactive) and 83.5% (inactive),70.9% (inactive) and 58.4% (inactive),91.5% (inactive),106% (inactive) and 112% (inactive),93.8% (inactive) and 91.8% (inactive),86.6% (inactive) and 88.8% (inactive),98.7% (inactive) and 96.4% (inactive),85.8% (inactive) and 79.6% (inactive)
Nc1n[nH]c(=S)n1-c1ccc(Cl)cc1,97.6% (inactive),92.5% (inactive),112% (inactive),97% (inactive),90.8% (inactive),95.4% (inactive),108% (inactive),103% (inactive)
Cc1ccc(-c2noc(C)n2)cc1,104% (inactive),98.6% (inactive),99% (inactive),108% (inactive),95.6% (inactive),101% (inactive),103% (inactive),116% (inactive)
c1ccc(NCc2ccc3c(c2)OCO3)cc1,94.3% (inactive) and 110% (inactive),99.4% (inactive) and 85.2% (inactive),111% (inactive) and 98.2% (inactive),102% (inactive) and 101% (inactive),99.7% (inactive) and 102% (inactive),103% (inactive) and 98.3% (inactive),102% (inactive) and 112% (inactive),103% (inactive) and 102% (inactive)
CCc1c(CC(=O)O)c2cc(C)ccc2n1Cc1ccc(Cl)cc1,86.3% (inactive) and -2.2% (active),94% (inactive) and 183% (inactive),114% (inactive) and 97.4% (inactive),102% (inactive),98.1% (inactive) and 95.4% (inactive),97.1% (inactive) and 110% (inactive),125% (inactive) and 98.4% (inactive),96% (inactive) and 95.3% (inactive)
O=C(O)C1C2C=CC(C2)C1C(=O)O (stereo unspecified),103% (inactive) and 79.5% (inactive) and 101% (inactive),96.8% (inactive) and 58.3% (inactive) and 105% (inactive),101% (inactive) and 19.1% (inactive) and 100% (inactive),104% (inactive) and 22.1% (inactive) and 103% (inactive),97.4% (inactive) and 5.27% (active) and 104% (inactive),104% (inactive) and 17.3% (inactive) and 112% (inactive),117% (inactive) and 46.1% (inactive) and 107% (inactive),106% (inactive) and 25.4% (inactive) and 104% (inactive)
CC(/C=N/N1C(=O)c2ccccc2C1=O)c1ccccc1 (stereo unspecified),98.7% (inactive),113% (inactive),91.6% (inactive),106% (inactive),97.5% (inactive),108% (inactive),106% (inactive),113% (inactive)
CC(O)(CC(=O)CC(=O)c1ccccc1)c1ccccc1 (stereo unspecified),108% (inactive) and 109% (inactive),93.4% (inactive) and 95.8% (inactive),97.8% (inactive),99.9% (inactive) and 107% (inactive),108% (inactive) and 123% (inactive),92.3% (inactive) and 92.6% (inactive),101% (inactive) and 92.8% (inactive),103% (inactive) and 104% (inactive)
